Source: article PMC4336329 (PLoS ONE, 2015)
Hit rate of the full screen: of about 310,000 compounds, about 14,000 (4.5%) showed an effect of 50% or more. The effect is printed as a negative number. Many of the other results were omitted from the sample, so strong results are more common in it than they were.

biological target: human ether-à-go-go-related gene (hERG) potassium channel (human, UniProt Q12809); test: primary screen, population patch clamp on CHO cells stably expressing hERG; higher = less effect of the substance
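Also: peak tail current of the secondary pulse compared with the same well before compound.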

Sequence of human ether-à-go-go-related gene (hERG) potassium channel (Q12809 whole entry, looked up): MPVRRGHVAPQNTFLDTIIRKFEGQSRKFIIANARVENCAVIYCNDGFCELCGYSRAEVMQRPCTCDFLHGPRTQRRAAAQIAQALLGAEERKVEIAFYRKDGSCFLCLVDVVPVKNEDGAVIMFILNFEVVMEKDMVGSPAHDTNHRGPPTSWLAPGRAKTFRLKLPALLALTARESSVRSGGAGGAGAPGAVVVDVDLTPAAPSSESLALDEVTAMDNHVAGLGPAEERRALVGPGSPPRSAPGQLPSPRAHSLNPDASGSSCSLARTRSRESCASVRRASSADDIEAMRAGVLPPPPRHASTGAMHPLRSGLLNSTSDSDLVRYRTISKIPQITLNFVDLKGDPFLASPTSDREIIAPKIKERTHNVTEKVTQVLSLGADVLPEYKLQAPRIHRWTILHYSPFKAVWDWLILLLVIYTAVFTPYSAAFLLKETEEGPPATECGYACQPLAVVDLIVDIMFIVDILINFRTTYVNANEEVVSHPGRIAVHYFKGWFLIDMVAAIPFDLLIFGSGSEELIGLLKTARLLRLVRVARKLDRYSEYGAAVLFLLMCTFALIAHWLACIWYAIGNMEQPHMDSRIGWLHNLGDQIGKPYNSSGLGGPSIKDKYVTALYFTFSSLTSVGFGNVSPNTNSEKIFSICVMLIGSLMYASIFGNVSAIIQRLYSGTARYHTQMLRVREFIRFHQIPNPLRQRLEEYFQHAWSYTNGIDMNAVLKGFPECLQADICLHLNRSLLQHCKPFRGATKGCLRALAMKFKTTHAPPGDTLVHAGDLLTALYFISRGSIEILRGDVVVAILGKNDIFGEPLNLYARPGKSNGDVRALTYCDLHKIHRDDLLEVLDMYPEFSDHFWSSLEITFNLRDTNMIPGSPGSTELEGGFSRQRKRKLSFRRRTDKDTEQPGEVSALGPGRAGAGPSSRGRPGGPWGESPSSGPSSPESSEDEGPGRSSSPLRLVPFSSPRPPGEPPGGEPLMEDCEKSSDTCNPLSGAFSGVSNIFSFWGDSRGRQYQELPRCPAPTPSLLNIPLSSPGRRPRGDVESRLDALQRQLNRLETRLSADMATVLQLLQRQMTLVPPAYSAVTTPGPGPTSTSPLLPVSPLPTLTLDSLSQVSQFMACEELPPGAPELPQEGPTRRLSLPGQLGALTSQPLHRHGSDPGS

SMILES | hERG current change (%, negative = inhibition) at 10uM [%]
COc1cc(Br)cc(/C=C/c2ccc3cccc(O)c3n2)c1OC | 11.4
CCCn1ncc(CN2CCC(n3nccc3NC(=O)c3ccccc3OC)CC2)c1C | -79.2
Cc1cccc(OCC(O)Cn2c(N3CCCCC3)nc3c2c(=O)n(C)c(=O)n3C)c1 (centres unmarked) | -13.7
CN(C(=O)COC(=O)c1ccc(Cl)c(S(=O)(=O)N2CCCCC2)c1)C1(C#N)CCCCC1 | -57.4
COc1ccc2nc(NS(=O)(=O)c3ccc(NC(C)=O)cc3)sc2c1 | 14
CSc1cccc(CN2CCN(Cc3ccccc3)C(CCO)C2)c1 (centres unmarked) | -57.7
O=C(CN1CCOCC1)Nc1ccc(N2CCN(c3ccccc3)CC2)c(F)c1 | 2.59
O=C(Nc1ccccc1N1CCCC1)c1ccccc1F | -3.26
Cc1ccc(NS(=O)(=O)c2ccc(C(=O)NCc3ccccn3)cc2)cc1 | 18.8
CCc1ccc(S(=O)(=O)N2CCCC(N3CCN(c4ccc(OC)cc4)CC3)C2)cc1 (centres unmarked) | -65.4
O=C(OC(C(=O)NC1CCCC1)c1ccccn1)c1cccs1 (centres unmarked) | -3.4
COc1cccc(Cn2nc(C(=O)O)c3ccccc3c2=O)c1 | 9.63
Cc1ccc(OCC(=O)NCCNC(=O)COc2ccc(C)cc2)cc1 | 9.34
Cc1cc(C(=O)Nc2c(C)nn(Cc3ccccc3)c2C)on1 | 1.26
O=C(Nc1nc2ccccc2n1CCN1CCOCC1)c1ccc(Cl)cc1 | 1.72
Cc1cc(C)cc(NC(=O)N2C3CCCC2CC(NC(=O)C2CC2)C3)c1 (centres unmarked) | 17
Cc1ccc(-c2ccc(CCC(=O)O)o2)cc1 | 14.5
Cc1nc(CNC(=O)CC2C(=O)NCCN2Cc2cccc(Oc3ccccc3)c2)cs1 (centres unmarked) | 10.4
COC(=O)CCCC(=O)N1CCCC(N(C)CCc2ccccc2)C1 (centres unmarked) | -40.6
C/C(=N\NC(=O)c1ccc(NS(=O)(=O)c2cccs2)cc1)c1ccccc1 | 22.3
CCN(CC(=O)Nc1cc(Cl)ccc1C)C(=O)CCc1nc2ccccc2c(=O)[nH]1 | -67.3
O=C(Cn1nc(-c2ccc(N3CCOCC3)c([N+](=O)[O-])c2)c2ccccc2c1=O)N1CCCCC1 | -68.2
CCOC(=O)c1c(C)[nH]c(C(=O)N2CCc3cc(OC)c(OC)cc3C2)c1C | -12.3

SMILES | hERG current change (%, negative = inhibition) at 10uM [%]
O=C(NCc1ccco1)/C(=C\c1cccs1)NC(=O)c1cccs1 | 6.26
CCOC(=O)C1(CC2CCCCO2)CCN(C(=O)Nc2ccccc2)CC1 (centres unmarked) | 12
CN(C)CCCOC(=O)c1sc2ccccc2c1Cl.Cl | -50.2
O=C(NCc1ccccc1)C1CCN(S(=O)(=O)N2CCCCCC2)CC1 | -11
COc1cccc(-n2c(CN3CCN(Cc4ccccc4)CC3)nc3ccc([N+](=O)[O-])cc3c2=O)c1 | -52.8
CC(C)(C)NS(=O)(=O)c1ccc(CCC(=O)NCc2ccco2)cc1 | 2.7
COc1cc(OC)c(C2=NOC(C(=O)NCc3cccnc3)C2)cc1Cl (centres unmarked) | 13
CC(=O)c1c(C)oc2ccc(NS(=O)(=O)c3ccc(F)cc3C)cc12 | -13.8
CCN1CCN(S(=O)(=O)c2ccc(Cl)c(C(=O)Nc3ccc(C(=O)N(CC)CC)cc3)c2)CC1 | 0.597
CC1(C)Cc2cccc(OCC(O)CNCc3ccccn3)c2O1.Cl (centres unmarked) | -25.1
Cc1ccc(C(=O)c2c3ccc([N+](=O)[O-])cc3[n+]([O-])n2CCCC(N)=O)cc1 | -36.6
CCOc1ccc(Cc2nn[nH]n2)cc1 | 9.6
Cc1cccc(S(=O)(=O)c2c(N)n(/N=C/c3cccnc3)c3nc4ccccc4nc23)c1 | -4.67
Cn1c(=O)cc(SCC(=O)NCc2ccc(F)cc2)c2ccccc21 | -17.4
CCOC(=O)C1(Cc2ccccc2)CCCN(Cc2cccc(C(C)=O)c2)C1 (centres unmarked) | -2.24
CCCCn1c(C)c(C(=O)O)c2cc(OC)ccc21 | 1.59
O=C(c1cc(COc2c(F)cccc2F)on1)N1CCCCCC1 | 4.46
Cc1ccc(NS(=O)(=O)c2ccc(-n3cccn3)cc2)c(C)c1 | 22.8
COc1ccc(NC(=O)CCN2CCCC(C)C2)cc1 (centres unmarked) | -23.2
CNC(=O)[C@@H]1C[C@H]1[C@@H](NC(=O)OCc1ccccc1)c1ccccc1 | -48.3
O=C(COC(=O)c1ccccc1NCCO)Nc1cc(C(F)(F)F)ccc1N1CCOCC1 | -60.2
O=C(C1CCC(=O)N(C2CCCC2)C1)N1CCN(c2ccc(Cl)cc2)CC1 (centres unmarked) | -61
O=C(Nc1ccnn1C1CCN(Cc2ccc(OC(F)F)cc2)CC1)C1CCCC1 | -75.3

SMILES | hERG current change (%, negative = inhibition) at 10uM [%]
CCN(CC)C(=O)C1CCCN(c2ccccc2[N+](=O)[O-])C1 (centres unmarked) | -1.67
CCOc1ccc(NC(=O)CN(C)C(=O)C2CCN(c3ncnc4sc(C)c(C)c34)CC2)cc1OCC | -58.2
CCN(CC)S(=O)(=O)c1ccc2c(c1)nc(CCC(=O)OCC(=O)Nc1c(F)cccc1F)n2C | -34.6
Cc1ccc(N2C(=O)NC(=O)/C(=C\c3ccoc3)C2=O)cc1 | 22
O=C1c2ccccc2S(=O)(=O)N1CCOc1ccc(F)cc1 | -27.6
CCOC(=O)CNc1ncnc2nc[nH]c12 | 9.53
O=C(NCC(=O)N(CCc1ccccc1)C(C(=O)NC1CCCC1)c1cccnc1)c1ccco1 (centres unmarked) | -43.8
O=C(CSc1ccc2nnc(-c3cccnc3)n2n1)NCc1ccc2c(c1)OCO2 | -53.3
Br.COc1ccccc1NS(=O)(=O)c1cc(N2Cc3ccccc3C2=N)ccc1N1CCOCC1 | -73.3
COC(=O)c1c(NC(C)=O)sc(C(=O)Nc2ccccc2OC)c1C | 16.2
COc1ccc(/C=N/NC(=O)c2ccccc2[N+](=O)[O-])cc1CN1CCc2cc(OC)c(OC)cc2C1C (centres unmarked) | -63.9
CCc1nc(N=Nc2c(O)[nH]c3ccccc23)c2c3c(sc2n1)CCC3 | 13.7
O=C(NCCCN1CCCC1)c1cc2c(Cl)nc3ccccc3c2s1 | -13.9
COc1ccc(CN2CCN(CC3CC3)CC2CCO)cc1C (centres unmarked) | -0.194
COc1ccc(S(=O)(=O)N2CCCCCC2)cc1NC(=O)CN1C(=O)NC(C)(c2ccccc2)C1=O (centres unmarked) | -31.4
CCCCC(CC)C(=O)Nc1cc(C(=O)NCCC)ccc1N1CCC2(CC1)CC(c1cccc(Br)c1)=NO2 (centres unmarked) | -7.85
O=C(CSc1nc2ncc(Br)cc2[nH]1)c1cccc([N+](=O)[O-])c1 | -45.7
CC(C)(C)OC(=O)NCCc1nnc(S(=O)(=O)Cc2ccc(Cl)cc2Cl)o1 | -5.97
COc1ccc(CCn2nnnc2C(C(C)C)N2CCN(c3ncccn3)CC2)cc1OC (centres unmarked) | -5.93
Cc1c(NC(=O)CSc2nnnn2-c2ccc(F)cc2)c(=O)n(-c2ccccc2)n1C | -2.74
COc1ccc(Cl)cc1NC(=O)CN1CCN(C(=O)N2CCOCC2)CC1 | -38.8
COc1ccc(/C(C)=N/NC(=O)c2ccccc2OCc2ccccc2)c(OC)c1 | 11.2
O=C(CSc1nnc(-c2ccncc2)n1Cc1ccco1)Nc1nc(-c2ccccc2)cs1 | -57.4

SMILES | hERG current change (%, negative = inhibition) at 10uM [%]
CC1CCCN(CCC(=O)Nc2ccccc2)C1.Cl (centres unmarked) | 12.2
Cc1sc2ncn(CC(=O)NCCCN3CC(C)CC(C)C3)c(=O)c2c1S(=O)(=O)N1CC(C)CC(C)C1 (centres unmarked) | -32.1
CC(NC(=O)CN1CCCC1)c1ccccc1 (centres unmarked) | 21
C=C[C@@H]1c2cc(C)ccc2N(S(=O)(=O)c2ccc(C)cc2)[C@H](c2ccccc2C(F)(F)F)C1(C#N)C#N | 7.01
CCOc1ccc(-n2c(-c3ccc(Br)cc3)c[n+]3c2CCCCC3)cc1.[Br-] | -77.7
Cc1ccc(C(=O)COC(=O)CNC(=O)c2ccc(Br)o2)cc1[N+](=O)[O-] | 4.86
Cc1ccc(NC(=O)C2CCCC2)cc1Cl | -2.92
CCCOc1ccc(N2C(=O)CC(N(CCc3ccc(OC)cc3)C(=O)c3ccccc3)C2=O)cc1 (centres unmarked) | -10.6
O=C(Nc1ccccc1F)c1ccc2c(c1)OCO2 | 15.7
COc1ccc(OC(C)C(=O)Nc2ccc([N+](=O)[O-])cc2)cc1 (centres unmarked) | 3.6
O=S(=O)(Nc1ccc2nc(-c3ccco3)[nH]c2c1)c1ccccc1 | -58.4
COc1cccc(CNc2nc(SC)ncc2CO)c1 | 14.5
COc1cc(OC)cc(C(=O)N2CCC(C(=O)c3ccc(F)cc3)CC2)c1 | -30.8
Cc1nc(C(=O)NNC(=O)Nc2ccc(Cl)cc2)cs1 | -0.711
CC(=O)c1ccc(N2C(=O)C3C4C=CC(CC4)C3C2=O)cc1 (centres unmarked) | 13.6
O=C(NCCOc1ccccc1)C1CCC(=O)N(CCc2ccccn2)C1 (centres unmarked) | -11.9
CC1CCCN(CCOc2ccc3ccccc3c2Br)C1.O=C(O)C(=O)O (centres unmarked) | -69
COc1ccc(-n2c(=O)c(NC(=O)c3ccccc3)c3n(c2=S)CCCCC3)cc1 | -3.03
C/C(=N/NC(=O)CSc1nc2ccccc2s1)c1ccncc1 | -24
Cc1nn(-c2ccc(C(=O)OC(C)C)cc2)c(C)c1[N+](=O)[O-] | 4.98
